# Laboratory results: PubChem BioAssay AID463190 (Sanford-Burnham Center for Chemical Genomics, 2010)
# Hit rate of the full screen: of about 330,000 compounds, about 7,300 (2.2%) were called active.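 Rule for the calls: active = inhibition of at least 40%; inactive = the rest.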 What follows is part of a selection rich in actives, with near analogues and random picks from the rest.
# Assay: growth inhibitors of tim10-1 mutant yeast, primary screen, luminescence, uHTS (AID 463190);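 note: mutant grown at 25 °C; 0% = DMSO wells with yeast and 100% = wells holding no yeast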
# Conditions: S. cerevisiae tim10-1 ts strain growth, BacTiter-Glo, 24 h; at 20 µM; stronger effect = higher value
row,SMILES,inhibition
1,O=c1cnnc(Nc2ccccc2F)[nH]1,-10.8% (inactive)
2,COc1ccc(Cn2c(=O)cc(C)[nH]c2=S)cc1,-11.8% (inactive)
3,O=c1cccc(-c2ccc(Br)cc2)o1,4.04% (inactive)
4,COc1ccc(C(=O)C2CCCN(C(=O)c3ccc(OC)o3)C2)c(C)c1 (stereo unspecified),20.5% (inactive)
5,COC(=O)c1c(NC(=O)COc2ccc(Cl)cc2Cl)sc2c1CC(C)(C)NC2(C)C,43.6% (active)
6,Cc1ccc(-n2[nH]c(C)c(/C=N/NC(=O)c3cccc([N+](=O)[O-])c3)c2=O)cc1C,6.18% (inactive)
7,CCOC(=O)Cc1csc(SCC(=O)NC(C)C23CC4CC(CC(C4)C2)C3)n1 (stereo unspecified),43.5% (active)
8,O=C(O)c1cccc(NC(=S)N/N=C/c2c[nH]c3ccccc23)c1,19% (inactive)
9,C#CCOCCOCCOCCNc1nc(N2CCN(C(=O)[C@H](CO)n3cc([C@@H](N)C(C)C)nn3)CC2)nc(N2CCN(C(=O)[C@H](CCC(=O)O)n3cc([C@@H](N)[C@H](C)CC)nn3)CC2)n1,9.15% (inactive)
10,COc1ccc(S(=O)(=O)N2CCN(CC(=O)N3CCOCC3)CC2)cc1OC,-6.09% (inactive)
11,O=C(CN1CCN(c2ccc(F)cc2)CC1)Nc1ccccc1,11.6% (inactive)
12,COc1cc(/C=N/NC(=O)Cc2ccccc2)cc(OC)c1OC,2.14% (inactive)
13,Fc1ccc(N2CCN(Cc3cnc(Oc4ccc(Br)cc4)s3)CC2)cc1,42.4% (active)
14,COc1ccc(C(=O)N2CC3(C)CC2CC(C)(C)C3)cc1OC (stereo unspecified),19.6% (inactive)
15,O=C1CC2(CC(c3ccc(Cl)cc3)=NO2)C(=O)N1c1ccccc1 (stereo unspecified),-3.93% (inactive)
16,COC(=O)N(NC(=O)C(O)(C(C)C)C(C)C)c1ccccc1,-7.63% (inactive)
17,COc1ccc(C(=O)c2c(C)oc3cc([N+](=O)[O-])c(O)c([N+](=O)[O-])c23)cc1,12.5% (inactive)
18,O=c1[nH]c2ccccc2s1,8.84% (inactive)
19,CCOc1ccc(-n2c(SCC(=O)NC3CCS(=O)(=O)C3)nnc2-c2cccnc2)cc1 (stereo unspecified),7.61% (inactive)
20,Cc1cccc(NC(=O)C2CCCN(C(=O)Nc3ccc(F)cc3)C2)c1C (stereo unspecified),-25.6% (inactive)
21,Cc1nn(CC(=O)NCCc2ccccc2)c(=O)c2cc3occc3n12,-16.4% (inactive)

row,SMILES,inhibition
1,CC(=O)/C(=N\Nc1ccc(Cl)cc1Cl)Sc1cccc2cccnc12,53.2% (active)
2,CCN(CC)c1ccc(C(=O)NNC(=O)CCc2nc3ccccc3c(=O)[nH]2)cc1,10.1% (inactive)
3,COc1ccc(C(=O)Nc2ccc(-n3nncc3C(C)(C)C)cc2)cc1,44% (active)
4,CC1CCc2sc3nc(N4CCN(CCO)CC4)n4ncnc4c3c2C1 (stereo unspecified),40.6% (active)
5,Cc1cccc(-c2c(NC(=O)c3ccco3)oc3ccc(Cl)cc3c2=O)c1,7.38% (inactive)
6,Cc1ccc2c(N)c(C(=O)c3ccccc3)sc2n1,41.9% (active)
7,Cc1ccc(/C=C/C(=O)O)cc1S(=O)(=O)N1CCC(Cc2ccccc2)CC1,-0.486% (inactive)
8,CC(=O)NCCNC(=O)c1cc(-c2cccc3ccccc23)nc2ccccc12,3.15% (inactive)
9,Cn1c(SCc2nc3ccccc3s2)nnc1-c1ccc2c(c1)OCO2,-2.97% (inactive)
10,Cc1ccc(Sc2cc(N3CCOCC3)nc(-c3ccccc3)n2)cc1,20.9% (inactive)
11,Cc1cc(C(=O)Nc2c(C)nn(Cc3ccccc3)c2C)on1,1.72% (inactive)
12,O=C(Nc1ccc2oc(-c3ccc4ccccc4c3)nc2c1)c1cccs1,3.31% (inactive)
13,CC1(c2nnc(-c3ccncc3)o2)CC(c2cccnc2)=NO1 (stereo unspecified),-5.58% (inactive)
14,Cc1ccccc1OCC(=O)Nc1ccc(S(=O)(=O)N2CCOCC2)cc1,37.4% (inactive)
15,Cc1nn(C)c(C)c1NS(=O)(=O)c1ccc(OC(F)(F)F)cc1,-1.38% (inactive)
16,CN(C(=O)COc1nnc(-c2cccs2)c(-c2cccs2)n1)c1ccccc1,46.6% (active)
17,CN(C)c1ccc(/C=C/C(=O)c2ccc(C(C)(C)C)cc2)cc1[N+](=O)[O-],27.1% (inactive)
18,Cc1ccc(C)c(CN2CCC(CNC(=O)Nc3ccc(C)c(F)c3)CC2)c1,30.5% (inactive)
19,Cc1ccc(NS(=O)(=O)c2c(C)[nH]c(=O)[nH]c2=O)cc1C,0.26% (inactive)
20,Cc1cc(C)cc(OCC(=O)NNC(=O)CCN2C(=O)c3ccccc3C2=O)c1,9.29% (inactive)
21,O=C(CN1CCCCCC1)NCCN1C(=O)S/C(=C\c2ccccc2Cl)C1=O,12.4% (inactive)

row,SMILES,inhibition
1,Cc1ccc(CNC(=O)CCC(=O)N2CC(C)Sc3ccccc32)cc1 (stereo unspecified),28.3% (inactive)
2,Cc1ccc([N+](=O)[O-])cc1S(=O)(=O)N1CCCN(C)CC1,-9.68% (inactive)
3,CCCCNCc1ccc(SC)cc1,-1.78% (inactive)
4,O=C(NC(Nc1nc2ccc([N+](=O)[O-])cc2s1)(C(F)(F)F)C(F)(F)F)c1ccccc1,85.4% (active)
5,O=C(Nc1nnc(SCc2c(Cl)cccc2Cl)s1)c1cccc([N+](=O)[O-])c1,-2.85% (inactive)
6,COC(=O)c1ccccc1NC(=O)C1CC(=O)N(c2ccc(OC)cc2)C1 (stereo unspecified),3.6% (inactive)
7,COc1ccc(/C(C)=N/NC(=O)c2ccc3nc[nH]c3c2)cc1,52.3% (active)
8,Cc1cccc(N=Nc2c(O)[nH]c3ccc(F)cc23)c1,43.6% (active)
9,COc1cc(C=NNC(=O)c2cccnc2)ccc1OC(=O)c1ccccc1F,4.11% (inactive)
10,O=C(c1cn2ccccc2n1)N1CCc2c([nH]c3ccccc23)C1c1ccccn1 (stereo unspecified),22.4% (inactive)
11,CC(C)OCC(O)CN1CCN(C(c2ccccc2)c2ccccc2)CC1 (stereo unspecified),6.5% (inactive)
12,COc1ccccc1-n1ccnc1SCC(=O)NC(C)(C)C,4.37% (inactive)
13,CCOC(=O)C1(S(=O)(=O)c2ccccc2)CCN(Cc2ccccc2)CC1,41.1% (active)
14,CC12CN(NC(=O)c3ccc(Cl)cc3)C3(C#N)CC1CCC23C (stereo unspecified),36.5% (inactive)
15,COc1ccc(-c2cn[nH]c2-c2ccc(OC)cc2)cc1,38.8% (inactive)
16,Cn1c(=O)c2c(ncn2CC(COCc2ccccc2Cl)OCc2ccccc2Cl)n(C)c1=O (stereo unspecified),19.9% (inactive)
17,COc1ccc(C(=O)NC2(C(F)(F)F)NC(=O)N(CCCc3ccccc3)C2=O)c(OC)c1OC (stereo unspecified),22.9% (inactive)
18,CCOc1ccc(OCC)c(-c2c(=O)n(OCc3ccc(Cl)cc3)c3ccccc3[n+]2[O-])c1,26.2% (inactive)
19,CC(C)(C)NC(=O)/C(=C/c1cccnc1)NC(=O)c1ccco1,-15.4% (inactive)
